# Results as given in the supplement of paper PMC8728848.
# About 410 targets per protein were measured; listed, in parts, are those with the strongest signals and a random draw of the rest.
# How the values were obtained:
# Experiment in all cases: glycan array binding signal (z-score within array); higher = stronger binding
# Settings in all cases: glycan notation: IUPAC condensed, linker removed
# Fuc(a1-2)Gal(b1-3)GalNAc = biological target: Fuc(a1-2)Gal(b1-3)GalNAc
# In short: (§1)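 Glycan array data came from 3228 arrays in the Consortium for Functional Glycomics database, and only arrays with an available protein sequence were kept. Glycan names were put into IUPAC-condensed notation, and columns mapping to the same glycan were averaged. The binding signal is a within-array Z-score, averaged across arrays of one protein sequence run at different concentrations or buffers and across linkers. A negative Z-score can be read as non-binding.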
# [1] = biological target: Fuc(a1-2)Gal(b1-3)GalNAc(b1-4)[Neu5Ac(a2-3)]Gal(b1-4)Glc
# In short: as §1
# [2] = biological target: Fuc(a1-2)Gal(b1-3)GlcNAc(b1-3)[Gal(b1-4)GlcNAc(b1-6)]Gal(b1-4)Glc
# In short: as §1
# [3] = biological target: Fuc(a1-2)Gal(b1-4)[Fuc(a1-3)]GlcNAc(b1-3)Gal(b1-4)[Fuc(a1-3)]GlcNAc
# In short: as §1
# [4] = biological target: Fuc(a1-2)[Gal(a1-3)]Gal(b1-4)Glc
# In short: as §1
# [5] = biological target: Fuc(a1-2)[GalNAc(a1-3)]Gal(b1-4)GlcNAc(b1-2)Man(a1-3)[Fuc(a1-2)[GalNAc(a1-3)]Gal(b1-4)GlcNAc(b1-2)Man(a1-6)]Man(b1-4)GlcNAc(b1-4)[Fuc(a1-6)]GlcNAc
# In short: as §1
# [6] = biological target: Fuc(a1-2)[GalNAc(a1-3)]Gal(b1-4)GlcNAc(b1-3)GalNAc
# In short: as §1
# [7] = biological target: Fuc(a1-3)[Gal(b1-4)]Glc6S
# In short: as §1
# [8] = biological target: Fuc(a1-3)[Gal3S(b1-4)]Glc
# In short: as §1
# Gal(a1-3)Gal = biological target: Gal(a1-3)Gal
# In short: as §1
# [9] = biological target: Gal(a1-3)[Gal(a1-4)]Gal(b1-4)GlcNAc
# In short: as §1
# [10] = biological target: Gal(b1-3)GlcNAc(b1-3)Gal(b1-3)GlcNAc
# In short: as §1
# [11] = biological target: Gal(b1-3)GlcNAc(b1-3)Gal(b1-4)GlcNAc(b1-2)Man(a1-3)[Gal(b1-3)GlcNAc(b1-3)Gal(b1-4)GlcNAc(b1-2)Man(a1-6)]Man(b1-4)GlcNAc(b1-4)GlcNAc
# In short: as §1
# [12] = biological target: Gal(b1-3)GlcNAc(b1-3)Gal(b1-4)GlcNAc(b1-3)Gal(b1-4)GlcNAc(b1-2)[Gal(b1-3)GlcNAc(b1-3)Gal(b1-4)GlcNAc(b1-3)Gal(b1-4)GlcNAc(b1-6)]Man(a1-6)[Gal(b1-3)GlcNAc(b1-3)Gal(b1-4)GlcNAc(b1-3)Gal(b1-4)GlcNAc(b1-2)Man(a1-3)]Man(b1-4)GlcNAc(b1-4)[Fuc(a1-6)]GlcNAc
# In short: as §1
# [13] = biological target: Gal(b1-3)[Neu5Ac(a2-6)]GalNAc
# In short: as §1
# Gal(b1-4)GlcNAc(b1-2)Man = biological target: Gal(b1-4)GlcNAc(b1-2)Man
# In short: as §1
# [14] = biological target: Gal(b1-4)GlcNAc(b1-2)Man(a1-6)Man(b1-4)GlcNAc(b1-4)GlcNAc
# In short: as §1
# [15] = biological target: Gal(b1-4)GlcNAc(b1-2)[Gal(b1-4)GlcNAc(b1-4)]Man(a1-3)[Gal(b1-4)GlcNAc(b1-2)[Gal(b1-4)GlcNAc(b1-6)]Man(a1-6)]Man(b1-4)GlcNAc(b1-4)GlcNAc
# In short: as §1
# [16] = biological target: Gal(b1-4)GlcNAc(b1-2)[Gal(b1-4)GlcNAc(b1-4)]Man(a1-3)[GlcNAc(b1-4)][Gal(b1-4)GlcNAc(b1-2)[Gal(b1-4)GlcNAc(b1-6)]Man(a1-6)]Man(b1-4)GlcNAc(b1-4)GlcNAc
# In short: as §1
# [17] = biological target: Gal(b1-4)GlcNAc(b1-3)Gal(b1-3)GalNAc
# In short: as §1
# [18] = biological target: Gal(b1-4)GlcNAc(b1-3)Gal(b1-4)GlcNAc(b1-2)Man(a1-3)[Gal(b1-4)GlcNAc(b1-3)Gal(b1-4)GlcNAc(b1-2)Man(a1-6)]Man(b1-4)GlcNAc(b1-4)GlcNAc
# In short: as §1
# [19] = biological target: Gal(b1-4)GlcNAc(b1-3)Gal(b1-4)GlcNAc(b1-2)Man(a1-3)[Gal(b1-4)GlcNAc(b1-3)Gal(b1-4)GlcNAc(b1-2)Man(a1-6)]Man(b1-4)GlcNAc(b1-4)[Fuc(a1-6)]GlcNAc
# In short: as §1
# [20] = biological target: Gal(b1-4)GlcNAc(b1-3)Gal(b1-4)GlcNAc(b1-3)Gal(b1-4)GlcNAc
# In short: as §1
# [21] = biological target: Gal(b1-4)GlcNAc(b1-3)Gal(b1-4)GlcNAc(b1-3)Gal(b1-4)GlcNAc(b1-2)[Gal(b1-4)GlcNAc(b1-3)Gal(b1-4)GlcNAc(b1-3)Gal(b1-4)GlcNAc(b1-6)]Man(a1-6)[Gal(b1-4)GlcNAc(b1-3)Gal(b1-4)GlcNAc(b1-3)Gal(b1-4)GlcNAc(b1-2)Man(a1-3)]Man(b1-4)GlcNAc(b1-4)[Fuc(a1-6)]GlcNAc
# In short: as §1
# [22] = biological target: Gal(b1-4)GlcNAc(b1-3)Gal(b1-4)GlcNAc(b1-3)Gal(b1-4)GlcNAc(b1-3)Gal(b1-4)GlcNAc(b1-2)Man(a1-3)[Gal(b1-4)GlcNAc(b1-3)Gal(b1-4)GlcNAc(b1-3)Gal(b1-4)GlcNAc(b1-3)Gal(b1-4)GlcNAc(b1-2)Man(a1-6)]Man(b1-4)GlcNAc(b1-4)GlcNAc
# In short: as §1
# [23] = biological target: Gal(b1-4)GlcNAc(b1-6)[Gal(b1-4)GlcNAc(b1-3)]GalNAc
# In short: as §1
# [24] = biological target: Gal3S(b1-4)[Fuc(a1-3)]Glc6S
# In short: as §1
# [25] = biological target: GlcNAc(a1-4)Gal(b1-3)GlcNAc
# In short: as §1
binder,measurement,setting,value
Aap brpt (Staphylococcus epidermidis) (protein) VDGDPITSTEEIPFDKKREFDPNLAPGTEKVVQKGEPGTKTITTPTTKNPLTGEKVGEGEPTEKITKQPVDEIVHYGGEEIKTGHKDEFDPNAPKGSQTTQPGKPGVKNPDTGEVVTPPVDDVTKYGPVDGDPITSTEEIPFDKKREFDPNLAPGTEKVVQKGEPGTKTITTPTTKNPLTGEKVGEGEPTEKITKQPVDEIVHYGGEEIKPGHKDEFDPNAPKGSQEDVPGKPGVKNPDTGEVVTPPVDDVTKYGPVDGDSITSTEEIPFDKKREFDPNLAPGTEKVVQKGEPGTKTITTPTTKNPLTGEKVGEGEPTEKITKQPVDEIVHYGGEQIPQGHKDEFDPNAPVDSKTEVPGKPGVKNPDTGEVVTPPVDDVTKYGPVDGDSITSTEEIPFDKKREFDPNLAPGTEKVVQKGEPGTKTITTPTTKNPLTGEKVGEGKSTEKVTKQPVDEIVEYGPTK,glycan array binding signal (z-score),Fuc(a1-2)Gal(b1-3)GalNAc,-1
same,glycan array binding signal (z-score),[1],-0.026
same,glycan array binding signal (z-score),[2],0.337
same,glycan array binding signal (z-score),[3],-0.951
same,glycan array binding signal (z-score),[4],-0.658
same,glycan array binding signal (z-score),[5],0.323
same,glycan array binding signal (z-score),[6],-2.27
same,glycan array binding signal (z-score),[7],0.738
same,glycan array binding signal (z-score),[8],0.077
same,glycan array binding signal (z-score),Gal(a1-3)Gal,2.41
same,glycan array binding signal (z-score),[9],0.93
same,glycan array binding signal (z-score),[10],-0.56
same,glycan array binding signal (z-score),[11],-0.969
same,glycan array binding signal (z-score),[12],-0.027
same,glycan array binding signal (z-score),[13],0.106
same,glycan array binding signal (z-score),Gal(b1-4)GlcNAc(b1-2)Man,-0.301
same,glycan array binding signal (z-score),[14],-0.494
same,glycan array binding signal (z-score),[15],0.481
same,glycan array binding signal (z-score),[16],-0.768
same,glycan array binding signal (z-score),[17],-0.487
same,glycan array binding signal (z-score),[18],3.34
same,glycan array binding signal (z-score),[19],0.377
same,glycan array binding signal (z-score),[20],0.054
same,glycan array binding signal (z-score),[21],2.44
same,glycan array binding signal (z-score),[22],-0.738
same,glycan array binding signal (z-score),[23],-0.18
same,glycan array binding signal (z-score),[24],2.61
same,glycan array binding signal (z-score),[25],-0.124
